PubChem BioAssay (NCATS)
Several values for one entry are separate records, joined by “and”; a condition that tells them apart may be missing. Identical values can stand only once. Results filed as inconclusive are left out. Activity calls are given as the source filed them. Unless noted, calls follow the shape of the dose curve; as a rule, active = well fitted curve in the direction sought with a large enough effect; inconclusive = small, poorly fitted or top-dose-only effect, or another doubt; inactive = no such curve, though single readings can be large; an effect the other way counts as inactive or inconclusive.

Assays:
[1] = qHTS Assay for Identifying Gametocytocidal Compounds (AID 743244);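 also: % is scaled to controls: 0 for no effect and ±100 for the full control effect; actives lower the fluorescent signal which means gametocytes are killed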; details: P. falciparum 3D7 stage III-V gametocytes, alamarBlue, 72 h; max response: stronger effect = lower value
Method in brief: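 Using 20,000 stage III–V 3D7 gametocytes per well, compounds were incubated 72 h under 37 °C/5% CO2. Viability was then assessed by 24 h alamarBlue reduction, measured fluorometrically at 525/598 nm.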

[2] = qHTS assay for measurement of the activity of small molecule inhibitors on Zika virus induced Caspase-3 activity in human iPSC derived neural progenitor cells (hNPCs) (AID 1224857); also: % of control where 0% means no effect; nearly all actives have a fitted effect of over 65% in size
Method in brief: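 After overnight (16–20 h) culture at 350 cells/well, hNPCs get compound, then ZIKV 2 FFU/cell one hour later. Six hours on, Caspase-Glo 3/7 is added and luminescence measured.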

[3] = qHTS assay for measurement of the activity of small molecule inhibitors on Zika virus induced Caspase-3 activity in human astrocytoma cells (AID 1224859);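 also: plate controls were ZIKV-infected untreated cells for no effect and uninfected cells for full effect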
Method in brief: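 Inhibition of Zika-induced caspase-3/7 activity: SNB-19 cells, 1 h compound pretreatment, ZIKV 2 FFU/cell for 6 h at 37 C, Caspase-Glo luminescence read-out.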

[4] = qHTS assay to identify small molecule inhibitors of chordoma cells - UCH-1 (AID 1259355); also: nearly all actives have a fitted effect of over 55% in size; also: potency is read from the fitted curve at half-maximal effect
Method in brief: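 A 48hr growth-inhibition format: each drug tested at 15 concentrations together with added auranofin, camptothecin, doxorubicin, rubitecan and topotecan, with cell viability quantified as CellTiter-Glo luminescence.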

[5] = qHTS assay to identify small molecule inhibitors of chordoma cells - UCH-2 (AID 1259356); also: % is scaled to controls: 0 for no effect and ±100 for the full control effect
[6] = P-glycoprotein substrates identified in KB-8-5-11 adenocarcinoma cell line, qHTS therapeutic library screen (AID 1346987); also: nearly all actives have a fitted effect of over 65% in size; also: potency is read from the fitted curve at half-maximal effect
Method in brief: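 Compounds are pinned in dose-response onto KB-8-5-11 cells (500 cells/well, colchicine-free medium) and left 72 h at 37 degree C. CellTiter-Glo luminescence then yields AC50 values.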

[7] = qHTS assay for cell viability of the p53RE-bla HCT-116 cell line (AID 743292); also: % is scaled to controls: 0 for no effect and ±100 for the full control effect; nearly all actives have a fitted effect of over 55% in size
Method in brief: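 CellSensor p53RE-bla HCT-116 cells (4,000/well) pre-incubated 5 h at 37 C, then exposed to compounds in DMSO for 16 h at 37 C. Viability read as ATP content by CellTiter-Glo luminescence after 30 min at room temperature.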

[8] = qHTS assay for cell viability of HEK293 cells (AID 743288); details: ATP luminescence (CellTiter-Glo), 18 h, stronger effect = lower value; also: % is scaled to controls: 0 for no effect and ±100 for the full control effect; nearly all actives have a fitted effect of over 50% in size
Method in brief: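 HEK293, 18 h, 37 C, ATP luminescence. Cells at 2,000/well were allowed at least 5 h to settle before dosing; CellTiter-Glo developed 30 min at RT.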

[9] = qHTS profiling of the MIPE4 collection as inhibitors of Plasmodium falciparum (3D7) proliferation (AID 743344; call rule not given here;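 also: scaled between DMSO vehicle wells and 0.29 µM artemisinin as full inhibition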); details: P. falciparum 3D7 in erythrocytes, SYBR Green DNA fluorescence, 72 h; at 28.5 µM (top of the series)
Method in brief: (§1)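 Parasite DNA was quantified by SYBR Green I fluorescence (ex 485, em 535 nm) after overnight lysis in saponin/Triton buffer at room temperature. Cultures at 0.3% parasitemia and 2.5% hematocrit were first exposed to compound for 72 h at 37 C; signals were normalised to artemisinin (0.29 uM) and vehicle wells.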

[10] = qHTS profiling of the MIPE4 collection as inhibitors of Plasmodium falciparum (DD2) proliferation (AID 743345; call rule not given here); details: P. falciparum Dd2 in erythrocytes, SYBR Green DNA, 72 h; at 28.5 µM (top of the series)
Method in brief: as §1

[11] = qHTS profiling of the MIPE4 collection as inhibitors of Plasmodium falciparum (DD2) proliferation (Rep 2) (AID 743346; call rule not given here); details: P. falciparum Dd2 in erythrocytes, SYBR Green DNA, 72 h; at 28.5 µM (top of the series)
Method in brief: as §1

[12] = qHTS profiling of the MIPE4 collection as inhibitors of Plasmodium falciparum (HB3) proliferation (AID 743347; call rule not given here;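 also: plate controls were DMSO vehicle wells for no effect and artemisinin wells for full effect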); details: P. falciparum HB3 in erythrocytes, SYBR Green DNA, 72 h; at 28.5 µM (top of the series)
Method in brief: as §1

C=C1c2cccc(O)c2C(O)=C2C(=O)[C@]3(O)C(O)=C(C(N)=O)C(=O)[C@@H](N(C)C)[C@@H]3[C@@H](O)[C@H]12
inactive: max response [1] -4.37% | Potency [2] | outcome [3] | Potency [4] | Potency [5] | Potency [6]

O=C(Nc1cccc(C2=NCCN2)c1)Nc1cccc(C2=NCCN2)c1
inactive: max response [1] -7.84% | Potency [2] | outcome [3] | Potency [4] | Potency [5] | Potency [6]

NS(=O)(=O)c1ccc(Cl)c(S(N)(=O)=O)c1
inactive: max response [1] -1.41% | Potency [2] | outcome [3] | Potency [4] | Potency [5] | Potency [6]

CCCCN1C[C@H](O)[C@@H](O)[C@H](O)[C@H]1CO
inactive: max response [1] 2.05% | Potency [2] | outcome [3] | Potency [4] | Potency [5] | Potency [6]

Cc1cn([C@H]2C[C@H](F)[C@@H](CO)O2)c(=O)[nH]c1=O
inactive: max response [1] -5.75% | Potency [2] | outcome [3] | Potency [4] | Potency [5] | Potency [6]

CC(C)[N+](C)(C)CC(O)COc1cccc2ccccc12 (stereo not drawn)
inactive: max response [1] -10.5% | Potency [2] | outcome [3] | Potency [4] | Potency [5] | Potency [6]

CC(=O)OCC1=C(C(=O)O)N2C(=O)[C@@H](NC(=O)CSc3ccncc3)[C@H]2SC1
inactive: max response [1] -9.74% | Potency [2] | outcome [3] | Potency [4] | Potency [5] | Potency [6]

COc1ccc(S(=O)(=O)N2c3ccc(Cl)cc3[C@@](O)(c3ccccc3Cl)[C@H]2C(=O)N2CCC[C@@H]2C(N)=O)cc1OC
inactive: max response [1] 20.2% | Potency [2] | outcome [3] | Potency [4] | Potency [5] | Potency [6]

COP(=O)(OC)OC(c1ccc(Cl)cc1)P(=O)(OC)OC (stereo not drawn)
inactive: max response [1] 0.577% | Potency [2] | outcome [3] | Potency [4] | Potency [5] | Potency [6]

Cc1cc(-c2ccccc2)nnc1NCCN1CCOCC1
inactive: max response [1] -0.774% and -9.14% | Potency [2] | outcome [3] | Potency [4] | Potency [5] | Potency [6]

Nc1nc(-c2ccccc2)c(Br)c(=O)[nH]1
inactive: max response [1] -0.157% | Potency [2] | outcome [3] | Potency [4] | Potency [5] | Potency [6]

CC(=O)Oc1ccc(C)cc1
inactive: max response [1] -2.81% | Potency [2] | outcome [3] | Potency [4] | Potency [5] | Potency [6]

CCCCNC(=O)NS(=O)(=O)c1ccc(N)cc1
inactive: max response [1] 19.8% | Potency [2] | outcome [3] | Potency [4] | Potency [5] | Potency [6]

C/C=C/C=N/NC(=O)c1ccncc1
inactive: max response [1] -5.06% | Potency [2] | outcome [3] | Potency [4] | Potency [5] | Potency [6]

CN1CCC(OC(c2ccccc2)c2ccccc2)CC1
inactive: max response [1] -7.17% | Potency [2] | outcome [3] | Potency [4] | Potency [5] | Potency [6]

O=C(O)C1(C(=O)O)CCC1.[NH2-].[NH2-].[Pt+2]
inactive: max response [1] -10.4% | Potency [2] | outcome [3] | Potency [4] | Potency [5] | Potency [6]

CC(C)Cn1cnc2c1c(=O)n(C)c(=O)n2C
inactive: max response [1] -4.05% | Potency [2] | outcome [3] | Potency [4] | Potency [5] | Potency [6]

CC(C)CCCC(C)N (stereo not drawn)
inactive: max response [1] 6.57% | Potency [2] | outcome [3] | Potency [4] | Potency [5] | Potency [6]

CC1CCc2c(N3CCC(O)CC3)c(F)cc3c(=O)c(C(=O)O)cn1c23 (stereo not drawn)
inactive: max response [1] 21.4% | Potency [2] | outcome [3] | Potency [4] | Potency [5] | Potency [6]

Cc1cc(CC(=O)O)c(C)n1-c1ccc(Cl)cc1
inactive: max response [1] -9.92% | Potency [2] | outcome [3] | Potency [4] | Potency [5] | Potency [6]

Cc1cccc(C)c1NC(=O)CN1CCCC1
inactive: max response [1] 20.5% | Potency [2] | outcome [3] | Potency [4] | Potency [5] | Potency [6]

OCCOCCN1CCN(C2=Nc3ccccc3Sc3ccccc32)CC1
inactive: max response [1] -0.0618% | Potency [2] | outcome [3] | Potency [4] | Potency [5] | Potency [6]

Oc1c(Cl)cc(Cl)c(Cl)c1Cc1c(O)c(Cl)cc(Cl)c1Cl
inactive: max response [1] 14.7% | outcome [7] | Potency [2] | outcome [3] | Potency [5]
active: Potency [4] 25.1 µM | Potency [6] 2.06 µM

Oc1ccccc1C=NCc1ccccc1
inactive: max response [1] 0.984% | Potency [2] | outcome [3] | Potency [4] | Potency [5] | Potency [6]

CN(C)C(=O)Nc1ccc(Cl)c(Cl)c1
inactive: max response [1] -3.3% | max response [8] -11.4% | outcome [7] | Potency [2] | outcome [3] | Potency [4] | Potency [5] | Potency [6]

CCOC(=O)Nc1ccc2c(c1)N(C(=O)CCN1CCOCC1)c1ccccc1S2
85.2%: parasite growth remaining, % of DMSO control (lower = more inhibition) [10]
inactive: max response [1] 12.1% | Potency [2] | outcome [3] | Potency [4] | Potency [5] | Potency [6]
68.2%: parasite growth, % of control (lower = inhibition) [11]
47.5%: parasite growth, % of DMSO control [9]
41.6%: growth, % of control [12]
